# Data reported in PubChem BioAssay.
# Where “and” joins values, the source holds several entries; their conditions need not be identical. Equal entries are not always repeated. A number with no mark means an inactive call. No rule for the calls is given here.
# Biological target: Pantothenate synthetase (Mycobacterium tuberculosis (strain ATCC 25618 / H37Rv)) (UniProt P9WIL5)
# Assay: Coupled enzyme confirmation of inhibitors against recombinant Mtb PanC (AID 375);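 also: 0% = full reaction with vehicle and 100% = no enzyme background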
# Conditions: coupled enzyme assay; at 10 µM, stronger effect = higher value
# Sequence of Pantothenate synthetase (Mycobacterium tuberculosis (strain ATCC 25618 / H37Rv)) (P9WIL5 whole entry, looked up): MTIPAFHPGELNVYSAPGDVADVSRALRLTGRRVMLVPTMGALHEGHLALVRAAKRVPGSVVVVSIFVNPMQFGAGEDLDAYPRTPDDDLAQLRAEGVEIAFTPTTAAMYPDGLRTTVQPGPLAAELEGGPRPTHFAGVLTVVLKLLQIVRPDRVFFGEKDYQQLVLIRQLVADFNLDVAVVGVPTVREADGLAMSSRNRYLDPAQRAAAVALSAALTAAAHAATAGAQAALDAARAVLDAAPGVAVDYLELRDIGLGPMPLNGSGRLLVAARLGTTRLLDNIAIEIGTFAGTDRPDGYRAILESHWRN
row,SMILES,inhibition
1,O=C(O)C1CCCCC1C(=O)NCCc1ccccc1 (stereo not given),0%
2,Cc1cc(NC(=O)Cc2cn3ccsc3n2)n(-c2ccccc2)n1,1%
3,CC1CCN(C(=O)CSc2nc3ccccc3[nH]2)CC1,0%
4,Cc1cccc(N2CCN(C(=O)c3cc4ccccc4oc3=O)CC2)c1C,0%
5,CC(=O)N1CCN(C(=O)COc2ccc(Br)cc2)CC1,0%
6,Cc1cc(C(=O)O)ccc1-n1c(C)ccc1C,6%
7,Cc1noc(C)c1S(=O)(=O)N1CCC(C(=O)Nc2ccccn2)CC1,4%
8,CC1(C)COCN1S(=O)(=O)c1ccc(C(=O)Nc2nnc(-c3ccc(Cl)s3)o2)cc1,4%
9,O=C1CC(c2cccnc2)c2cc3c(cc2N1)OCO3 (stereo not given),0%
10,Cc1cc(C)nc(SC2=CS(=O)(=O)c3ccccc32)n1,0%
11,NC(=O)COC(=O)CNC(=O)c1ccc(Cl)cc1,0%
12,CCOC(=O)CSc1nc2cc(C(=O)N3CCC(C(N)=O)CC3)ccc2c(=O)n1-c1ccccc1,0%
13,O=C(O)CC1Sc2nc3ccccc3n2C1=O (stereo not given),0%
14,c1ccc(CCn2nnnc2C(c2cccs2)N2CCOCC2)cc1 (stereo not given),1%
15,COC(=O)CN(c1ccc(F)cc1)S(=O)(=O)c1ccccc1,0%
16,Cc1ccc(S(=O)(=O)N2CCN(CCO)CC2)cc1-c1nnc2c3ccccc3c(C)nn12,0%
17,CCOC(=O)c1ccc(Oc2cc(C)nc(SC)n2)cc1,0%
18,Cc1cccc(-n2ncc3c(N4CCC5(CC4)OCCO5)ncnc32)c1,7%
19,CCOc1ccc(S(=O)(=O)Nc2cccc(Cl)c2)cc1,1%
20,CN(Cc1ccccc1)C(=O)c1ccccc1NC(=O)c1ccco1,0%

row,SMILES,inhibition
1,CCOC(=O)c1c(C)[nH]c(C(=O)Cn2c(=O)oc3ccccc32)c1C,4%
2,CC(C)Cc1n[nH]c(=O)[nH]1,2%
3,Brc1ccc2[nH]c3nc(SCCN4CCOCC4)nnc3c2c1,0%
4,Cc1ccc(-c2csc3nnc(SCC(=O)NCc4ccco4)n23)cc1,2%
5,O=C(c1ccc(Cl)c(Cl)c1)N1CCOCC1,5%
6,CC(=O)N1CCc2cc(S(=O)(=O)NCCC(=O)NC3CCCc4ccccc43)ccc21 (stereo not given),0%
7,CCN(CC)CC(=O)Nc1c(C)cccc1C,7% and 0%
8,COc1nc(NCCc2ccc(OC)c(OC)c2)nc(NC(C)(C)CO)n1,0%
9,CCOC(=O)c1cnc(-n2nc(C)cc2C)nc1Nc1ccc(N(C)C)cc1,8%
10,CN1C(=O)NC(NC(=O)C2CCCCC2)(C(F)(F)F)C1=O (stereo not given),0%
11,CCN(CC)CCOC(=O)C1(C2CCCCC2)CCCCC1,0%
12,CCCCn1cnc2c(cnn2-c2ccc(Cl)cc2)c1=O,6%
13,Nc1nc2c(ncn2COCCO)c(=O)[nH]1,0%
14,O=C(NCC1CCCO1)c1cccc(N2C(=O)C3C4C=CC(C4)C3C2=O)c1 (stereo not given),11%
15,CCCCCSc1nc2c(cnn2-c2ccccc2)c(=O)[nH]1,11%
16,CN(C)CCCN1C(=O)c2oc3ccccc3c(=O)c2C1c1cccs1 (stereo not given),0%
17,CC(C)(C)C(=O)Cn1c(=N)n(Cc2ccccc2)c2ccccc21,8%
18,CN(C)c1ccc(NC(=O)c2cc3c(=O)n4ccccc4nc3n2C)cc1,7%
19,CCCCn1nnnc1NCc1cccs1,0%
20,O=C(Sc1nnnn1C1CCCCC1)c1cccs1,0%
